The values below come from PubChem BioAssay.

The test system of assay [1] is TRPC4 beta (transient receptor potential cation channel C4), mouse. The assay can be described thus: activators of mouse TRPC4 channel, confirmation, cell-based, Fluo4 calcium, HEK293 TRPC4beta/mu-opioid, duplicates, 10 µM (AID 2426;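 active means fluorescence ratio normalized to control raised more than 50% in primary screen plus both repeat runs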). The conditions noted are these: Fluo4 calcium fluorescence, at 10 µM; hits give high values.
The subject of assay [2] is transient receptor potential cation channel C4 beta (TRPC4), mouse. The assay can be described thus: activators of mouse TRPC4 channel, confirmation, cell-based, second round, Fluo4, HEK293 TRPC4beta/mu-opioid, 1 µM (AID 2461;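 active means primary screen active and over 50% activation in each of two duplicate runs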). The conditions noted are these: Fluo4 calcium fluorescence, at 1 µM; hits give high values.
In assay [3] the test system is TRPC4 (transient receptor potential cation channel C4 beta), mouse. The assay can be described thus: positive allosteric modulators of mouse TRPC4, confirmation, cell-based, second round, Fluo-4, HEK293 TRPC4beta/mu-opioid, 1 µM (AID 2554;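 active means primary screen hit whose fluorescence ratio, in both repeats, exceeds the weak agonist control mean by 3 SD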). The conditions noted are these: DAMGO EC20, Fluo-4 calcium flux, at 1 µM; hits give high values. In general terms: A change in cytosolic calcium serves as a functional read-out for many receptors and channels.

Assay [4] deals with TRPC4 beta (transient receptor potential cation channel C4), mouse. The assay can be described thus: positive allosteric modulators of mouse TRPC4, confirmation, cell-based, Fluo-4, HEK293 TRPC4beta/mu-opioid (AID 2555;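 active means primary screen hit whose calcium fluorescence ratio, in both repeats, exceeds the weak agonist control mean by 3 SD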). The conditions noted are these: DAMGO EC20, Fluo-4 calcium flux, at 10 µM; hits give high values.
Assay [5] concerns the target Short transient receptor potential channel 4 (Mus musculus) (UniProt Q9QUQ5). The assay can be described thus: inhibitors of mouse TRPC4 channel, confirmation, cell-based, Fluo4, HEK293 TRPC4beta/mu-opioid (AID 2636;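 active means calcium signal cut by more than 3 SD below the full-agonist control yet still positive, in both repeats and the earlier primary screen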). The conditions noted are these: DAMGO, Fluo4 calcium flux, at 10 µM; hits give high values.
Assay [6] shares this target. The experiment in a line: inhibitors of mouse TRPC4 channel, confirmation, cell-based, second round, Fluo4, HEK293 TRPC4beta/mu-opioid, 1 µM (AID 2637;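 active means calcium signal ratio cut to more than 3 SD under the fully stimulated control mean yet still positive, in both repeats and the primary screen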;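 on inhibition: percent of integrated ratio relative to wells lacking test compound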). The conditions noted are these: Fluo4 calcium flux, DAMGO, at 1 µM; hits give high values.
The target is the same in assay [7]. The assay can be described thus: mouse TRPC4 channel activators, dose response, cell-based, HEK293 TRPC4/mu-opioid, Fluo-4 calcium (AID 434937;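 active means primary screen activator hit with a dose response curve and TRPC4 channel activation at any tested dose; inactive means no activation, no dose response, or not a primary hit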).
The target is the same in assay [8]. The assay can be described thus: TRPC4 positive allosteric modulators, dose response, cell-based, HEK293 TRPC4/mu-opioid, Fluo-4 calcium, EC20 DAMGO (AID 434941;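 active means earlier screen potentiator hit that boosts the TRPC4 ion channel at some dose, with a dose response; inactive means no potentiation, no dose response, or not a prior hit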;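 further: calcium entry triggered by an EC20 dose of DAMGO at the co-expressed mu-opioid receptor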).
The target of assay [9] is Short transient receptor potential channel 6 (Mus musculus) (UniProt Q61143). The experiment in a line: inhibition of mouse TRPC6 channel, confirmation, selectivity assay for TRPC4 inhibitor project, cell-based, HEK293, membrane potential dye, duplicate (AID 434948;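 active means active in primary screen and both duplicates, each dropping signal beyond three positive-control SD with fluorescence still positive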). The conditions noted are these: HEK293 TRPC6, membrane potential dye fluorescence, at 10 µM, stimulated with maximal-effect acetylcholine; hits give high values.
Short transient receptor potential channel 6 (Mus musculus), sequence (Q61143 whole entry, looked up): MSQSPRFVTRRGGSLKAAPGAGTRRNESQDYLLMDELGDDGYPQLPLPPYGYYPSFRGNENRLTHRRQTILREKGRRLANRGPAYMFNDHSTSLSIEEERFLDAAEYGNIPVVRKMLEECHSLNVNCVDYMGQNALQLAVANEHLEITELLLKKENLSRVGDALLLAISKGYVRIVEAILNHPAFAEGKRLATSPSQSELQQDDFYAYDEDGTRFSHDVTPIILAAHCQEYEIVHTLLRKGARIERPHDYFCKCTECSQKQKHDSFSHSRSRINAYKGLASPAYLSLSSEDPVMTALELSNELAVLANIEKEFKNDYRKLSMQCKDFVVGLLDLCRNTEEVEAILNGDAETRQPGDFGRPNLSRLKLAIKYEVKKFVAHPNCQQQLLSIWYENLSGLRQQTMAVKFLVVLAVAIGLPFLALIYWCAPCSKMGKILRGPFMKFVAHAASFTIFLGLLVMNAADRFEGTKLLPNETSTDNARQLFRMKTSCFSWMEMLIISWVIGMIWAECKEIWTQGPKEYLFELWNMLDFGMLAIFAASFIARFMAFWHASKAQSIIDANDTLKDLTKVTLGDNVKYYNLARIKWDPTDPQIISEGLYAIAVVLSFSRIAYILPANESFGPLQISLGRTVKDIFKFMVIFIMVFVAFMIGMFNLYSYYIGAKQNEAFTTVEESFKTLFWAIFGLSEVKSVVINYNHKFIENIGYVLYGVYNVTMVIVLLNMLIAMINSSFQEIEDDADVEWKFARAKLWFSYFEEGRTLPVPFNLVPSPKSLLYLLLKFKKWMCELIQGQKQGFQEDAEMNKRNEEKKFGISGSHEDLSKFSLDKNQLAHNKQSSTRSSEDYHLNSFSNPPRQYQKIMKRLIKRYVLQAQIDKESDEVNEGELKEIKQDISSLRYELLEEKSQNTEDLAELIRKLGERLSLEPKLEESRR

Assay [10] shares this target. The experiment in a line: activation of mouse TRPC6 channel, confirmation, selectivity assay for TRPC4 activator project, cell-based, HEK293, membrane potential dye, duplicate (AID 434950;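 active means membrane potential signal rise above negative control mean plus 3 SD in both duplicates, also active in the earlier TRPC4 screen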). The conditions noted are these: HEK293 TRPC6, membrane potential fluorescence, at 10 µM; hits give high values.
Assay [11] has the same target. The assay can be described thus: TRPC6 potentiation by TRPC4 potentiator hits, confirmation, selectivity assay for TRPC4 potentiator project, HEK293 cells, membrane potential dye, duplicate (AID 434952). The conditions noted are these: HEK293 TRPC6, membrane potential dye fluorescence, at 10 µM, maximal acetylcholine added after compound; hits give high values.
Assay [12] concerns the target Short transient receptor potential channel 4 (Mus musculus) (UniProt Q9QUQ5). The assay can be described thus: calcium flux activators in TRPC4/5HT1a cells, counter-screen for TRPC4 activator project, cell-based, second counter screen, HEK293 TRPC4/5HT1a, Fluo-4 (AID 434977;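 active means calcium signal rise above buffer-control mean plus 5 SD in both duplicates, and also a hit in the primary screen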). The conditions noted are these: Fluo-4 calcium flux, at 10 µM; hits give high values.
The nature of assay [13]: calcium flux inhibitors in TRPC4/5HT1a cells, confirmation, counter-screen for TRPC4 inhibitor project, cell-based, second counter screen, HEK293 TRPC4/5HT1a, Fluo-4 (AID 434978;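 active means primary screen active whose calcium signal fell more than 3 SD beyond the full-serotonin control mean in both duplicate plates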;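 on outcome: serotonin given first at submaximal then at maximal dose after compound preincubation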). The conditions noted are these: Fluo-4 calcium flux, at 10 µM, serotonin added to trigger calcium flux; hits give high values.
Assay [14] concerns TRPC4 (mouse), co-expressed with 5HT1a in HEK293. The experiment in a line: calcium flux potentiators in TRPC4/5HT1a cells, confirmation, counter-screen for TRPC4 potentiator project, cell-based, second counter screen, HEK293 TRPC4/5HT1a, Fluo-4 (AID 434979;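 active means signal rise over 3 SD above mean of control wells given weak agonist, in both repeats and first screen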). The conditions noted are these: Fluo-4 calcium flux, at 10 µM, serotonin added at its EC20 dose; hits give high values.
Assay [15] is described as follows: calcium flux activation in mu-opioid HEK293 cells, confirmation, counter-screen for TRPC4 activator project, cell-based, HEK293 mu-opioid receptor line (AID 449723;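 active means hit in primary screen, with calcium signal over 5 SD above buffer well mean in both duplicates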;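 further: counter screen cells carry the mu-opioid receptor alone and lack TRPC4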). The conditions noted are these: Fluo-4 calcium fluorescence, at 10 µM; hits give high values.
The nature of assay [16]: calcium flux enhancement in mu-opioid HEK293 cells, confirmation, counter-screen for TRPC4 allosteric potentiator project, cell-based, HEK293 mu-opioid receptor line (AID 449724;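 active means calcium signal rise more than 3 SD above the low-dose agonist control mean, in both duplicate plates and the primary screen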;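 further: HEK293 cells carrying mu-opioid receptor only with no TRPC4 channel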). The conditions noted are these: Fluo-4 calcium flux, at 10 µM, compound added before EC20 DAMGO stimulus; hits give high values.

For part of these data: Results with a measured potency or affinity are listed apart. The source made the active and inactive calls.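 How the source made its calls, unless noted: active means compound raising the membrane signal above positive-control mean plus 3 SD in both repeats, and a primary screen hit; inactive means the rest.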

Short transient receptor potential channel 4 (Mus musculus), sequence (Q9QUQ5 whole entry, looked up): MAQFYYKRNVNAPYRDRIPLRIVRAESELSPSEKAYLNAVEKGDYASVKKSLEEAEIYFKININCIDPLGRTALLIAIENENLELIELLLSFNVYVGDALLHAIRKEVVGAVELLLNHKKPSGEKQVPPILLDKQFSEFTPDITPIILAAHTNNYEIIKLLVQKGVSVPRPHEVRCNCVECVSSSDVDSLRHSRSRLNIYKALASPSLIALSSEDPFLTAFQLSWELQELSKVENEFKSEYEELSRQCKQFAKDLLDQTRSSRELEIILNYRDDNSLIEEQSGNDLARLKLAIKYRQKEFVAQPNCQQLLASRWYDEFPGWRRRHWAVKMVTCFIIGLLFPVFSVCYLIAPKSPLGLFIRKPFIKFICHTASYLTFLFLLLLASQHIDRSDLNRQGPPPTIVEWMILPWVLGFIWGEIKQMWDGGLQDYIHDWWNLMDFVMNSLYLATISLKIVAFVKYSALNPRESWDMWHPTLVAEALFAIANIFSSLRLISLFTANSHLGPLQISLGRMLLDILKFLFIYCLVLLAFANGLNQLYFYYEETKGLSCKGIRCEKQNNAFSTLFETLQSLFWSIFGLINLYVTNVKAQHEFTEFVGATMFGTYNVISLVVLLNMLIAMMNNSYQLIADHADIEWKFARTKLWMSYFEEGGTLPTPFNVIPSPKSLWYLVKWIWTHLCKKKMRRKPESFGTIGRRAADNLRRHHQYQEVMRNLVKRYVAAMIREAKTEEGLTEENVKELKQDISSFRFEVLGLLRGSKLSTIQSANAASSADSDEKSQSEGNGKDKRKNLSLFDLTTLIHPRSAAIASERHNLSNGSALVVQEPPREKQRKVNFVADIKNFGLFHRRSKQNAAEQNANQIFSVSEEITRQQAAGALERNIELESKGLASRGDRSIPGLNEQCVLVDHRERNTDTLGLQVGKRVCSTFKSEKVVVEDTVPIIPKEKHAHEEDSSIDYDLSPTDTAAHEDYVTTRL

For the compound `COc1cc(CNC2CCCC2)cc(Cl)c1OCc1ccc(F)cc1`, the outcome in assay [1], in assay [2], in assay [3], in assay [4], in assay [6] and in assay [7] was inactive. The result in assay [8], in assay [9], in assay [10], in [11], in [12] and in assay [14] was inactive. The result in assay [15] and in [16] was inactive. For the same compound, the inhibition – broadly, the percentage by which the read-out fell short of the control – is 82% (active) in assay [5] and 37.5% (active) in assay [13].
With `COc1ccc(-n2c3c(cc(C(=O)NCc4ccco4)c2=O)C(=O)CC(C)(C)C3)cc1`, the outcome in assay [1], in assay [2], in assay [3], in [4], in [6] and in [7] was inactive. In addition, the result in assay [8], in [9], in assay [10], in [11], in assay [12] and in [13] was inactive. The outcome in [14], in [15] and in assay [16] was inactive. Moreover, in assay [5], the inhibition is 53% (active).
For the compound `Cn1c(=O)c2c(nc(SCc3cccnc3)n2Cc2ccc(F)cc2)n(C)c1=O`, the result in assay [1], in assay [2], in assay [3], in [4], in assay [6] and in assay [7] was inactive. Moreover, the outcome in assay [8], in assay [9], in assay [10], in assay [11], in [12] and in [14] was inactive. In addition, the outcome in assay [15] and in assay [16] was inactive. For the same compound, the inhibition in assay [5] was 79% (active); in assay [13], 22.8% (active).
Consider `c1ccc(-c2nc(NCc3ccco3)c3ccccc3n2)nc1`, for which the result in assay [1], in assay [2], in assay [3], in [4], in assay [7] and in [8] was inactive. Also, the outcome in [10], in assay [11], in assay [12], in assay [14], in assay [15] and in assay [16] was inactive. Also, the inhibition in [5] was 93% (active); in [6] it was 74% (active); in assay [9], 34.5% (active); in [13], 22.1% (active).
Consider `CC1CCCCN1CCCNC(=O)c1nn(C)c2c1CSc1ccccc1-2` (stereo not given), for which the result in assay [1], in [2], in assay [3], in assay [4], in [6] and in assay [7] was inactive. In addition, the outcome in assay [8], in assay [9], in [10], in assay [11], in [12] and in assay [13] was inactive. Further, the result in assay [14], in [15] and in assay [16] was inactive. The inhibition in [5] was 94% (active).
With `COc1ccccc1N1CCN(CC(C)N(C(=O)C2CCCCC2)c2ccccn2)CC1` (stereo not given), the outcome in assay [1], in [2], in assay [3], in [4], in assay [7] and in assay [8] was inactive. The result in assay [9], in [10], in assay [11], in assay [12], in [14] and in assay [15] was inactive. In addition, in [16], the result was inactive. In addition, the inhibition in assay [5] is 93% (active); in assay [6], 52% (active); in assay [13], 1.31% (active).
For the compound `CCN(CC)c1ncnc2scc(C3COc4ccccc4O3)c12` (stereo not given), the outcome in [1], in assay [2], in [3], in assay [4], in assay [6] and in assay [7] was inactive. The outcome in assay [8], in [9], in assay [10], in assay [11], in assay [12] and in [14] was inactive. Further, the outcome in assay [15] and in [16] was inactive. Moreover, the inhibition is 86% (active) in assay [5] and 33% (active) in [13].
`CC12CC3(C)CC(C)(C1)CC(NC(=O)N1CCCC1)(C2)C3`: the result in assay [1], in assay [2], in assay [3], in [4], in assay [6] and in [7] was inactive. The outcome in [8], in assay [9], in assay [10], in [11], in assay [12] and in assay [13] was inactive. Moreover, the outcome in [14], in assay [15] and in [16] was inactive. Moreover, in assay [5], the inhibition was 76% (active).
In the case of `Cc1nn(C(=O)c2cccc([N+](=O)[O-])c2)c(C)c1Sc1ccccc1`, the outcome in assay [1], in assay [2], in assay [3], in assay [4], in assay [6] and in assay [7] was inactive. Moreover, the outcome in assay [8], in assay [9], in [10], in assay [11], in [12] and in assay [14] was inactive. Moreover, the outcome in assay [15] and in assay [16] was inactive. For the same compound, the inhibition was 88% (active) in assay [5] and 32.5% (active) in [13].
Turning to `CN1CCN(c2nc(-c3cccnc3)nc3scc(-c4ccccc4)c23)CC1`, the result in [1], in [2], in assay [3], in assay [4], in assay [5] and in [6] was inactive. For the same compound, the outcome in assay [7], in [8], in assay [9], in [10], in assay [11] and in assay [12] was inactive. For the same compound, the result in assay [13], in assay [14], in assay [15] and in [16] was inactive.
On to `NC(=NC1CCCCC1)c1ccc(Cl)cc1`, for which the outcome in [1], in assay [2], in assay [3], in assay [4], in assay [7] and in [8] was inactive. Moreover, the outcome in [9], in assay [10], in assay [11], in [12], in assay [14] and in assay [15] was inactive. The result in assay [16] was inactive. For the same compound, the inhibition is 97% (active) in assay [5], 66% (active) in assay [6] and 22.8% (active) in assay [13].
For `Cc1nc2ccccc2n1Cc1ccc(Br)cc1`, the outcome in assay [1], in [2], in [3], in assay [4], in [7] and in assay [8] was inactive. The compound was classed as inactive in [9], in assay [10], in [11], in assay [12], in assay [14] and in assay [15]. In addition, the outcome in assay [16] was inactive. For the same compound, the inhibition in assay [5] was 96% (active); in assay [6] it was 74% (active); in assay [13], 9.19% (active).
Consider `CC(C)(C)Cc1nc2ccccc2n1CCc1ccccc1`, for which the result in assay [1], in assay [2], in assay [3], in assay [4], in [7] and in assay [8] was inactive. Moreover, the outcome in assay [9], in assay [10], in [11], in [12], in assay [14] and in assay [15] was inactive. The outcome in assay [16] was inactive. Besides, the inhibition in assay [5] is 82% (active); in assay [6] it was 64% (active); in assay [13], 17.2% (active).
As to `Cc1ccc(Cn2c(Cc3ccccc3)nc3ccccc32)cc1`, the result in [1], in assay [2], in [3], in [4], in assay [5] and in assay [7] was inactive. For the same compound, the result in [8], in assay [9], in assay [10], in assay [11], in [12] and in assay [14] was inactive. Besides, the outcome in [15] and in assay [16] was inactive. Also, the results for the inhibition in assay [6] and in assay [13] were 64% (active) and 7.29% (active), respectively.
As to `COc1cccc2cc(C(N)=O)/c(=N\NC(=O)c3ccccc3)oc12`, the result in [1], in assay [2], in assay [3], in assay [4], in assay [7] and in assay [8] was inactive. The call in assay [9], in assay [10], in assay [11], in assay [12], in assay [14] and in assay [15] was inactive. In assay [16], the outcome was inactive. For the same compound, the inhibition in [5] was 73% (active); in assay [6], 44% (active); in [13], 40.1% (active).
